Where “and” joins values, the source holds several entries; their conditions need not be identical. Equal values may be shown once. Results filed as inconclusive are left out. Where a call stands in place of a potency, no number is given. More than one record can exist for a structure, and the calls need not agree. Calls of active or inactive are those of the source. Unless noted, the call rests on the fitted dose curve; in most records, active means well fitted curve in the direction sought with a large enough effect in the repeat runs; inconclusive means weak or mixed curves; inactive means no such curve, though single readings can be large; an effect the other way counts as inactive or inconclusive.
Key:
[1] = qHTS assay for small molecules that induce genotoxicity in human embryonic kidney cells expressing luciferase-tagged ATAD5 (AID 651632); further: nearly all actives have a fitted effect of over 15% in size; further: potency means the concentration at half of the fitted maximal effect
Procedure, shortened: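 A rise in luciferase signal from ATAD5-tagged HEK293T cells marks genetic stress. Cells were exposed to compounds for 16 hr at 37C, 5% CO2, then luciferase was quantified after a 30 min room-temperature incubation with Amplite.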

[2] = qHTS assay for small molecule agonists of the p53 signaling pathway - cell viability (AID 651633; calls by dose curve; further: nearly all actives have a fitted effect of over 30% in size; further: potency means the concentration at half of the fitted maximal effect)
Procedure, shortened: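 Viability counter-read: CellTiter-Glo luminescence (30 min, room temperature) in the same p53RE-bla plates. These plates had been exposed to compounds for 16 h at 37 C.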

[3] = qHTS assay for small molecules that induce genotoxicity in human embryonic kidney cells expressing luciferase-tagged ATAD5 - cell viability (AID 651634; calls by dose curve; further: nearly all actives have a fitted effect of over 25% in size; further: potency means the concentration at half of the fitted maximal effect)
Procedure, shortened: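 Cytotoxicity counter-readout: after 15.5 hr compound treatment at 37C, live-cell protease activity in ATAD5-luciferase HEK293T cells measured by CellTiter-Fluor fluorescence, 30 min development at 37C.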

[4] = qHTS assay for small molecule disruptors of the mitochondrial membrane potential (AID 720635); further: potency means the concentration at half of the fitted maximal effect
Procedure, shortened: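 Mitochondrial membrane potential tracked with Mito-MPS dye, red aggregates (ex 540/em 590 nm) against green monomers (ex 490/em 535 nm). Compound treatment 1 hr at 37C, dye 30 min in HepG2.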

[5] = qHTS assay to test for compound auto fluorescence at 535 nm (green) in HepG2 cells (AID 720675)
[6] = qHTS assay to test for compound auto fluorescence at 460 nm (blue) in HEK293 cells (AID 720678)
Procedure, shortened: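 HEK293, 2,000 cells/well, 10% dialyzed FBS; attach 4-5 hr 37C; pin compound or DMSO; o/n 37C/5% CO2; fluorescence 405/460 nm; triamterene-equivalent units.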

[7] = qHTS assay to test for compound auto fluorescence at 460 nm (blue) in HEK293 cell free culture (AID 720681)
Procedure, shortened: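 Blue fluorescence (Ex 405/Em 460 nm, triamterene-equivalent) was read immediately after pin transfer of compound or DMSO into medium (DMEM, 10% FBS) without cells.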

[8] = qHTS assay to test for compound auto fluorescence at 535 nm (green) in HEK293 cell free culture (AID 720682)
Procedure, shortened: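 Intrinsic compound fluorescence is measured in culture medium containing 10% FBS, with excitation at 485 nm and detection at 535 nm, referenced to fluorescein.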

[9] = qHTS assay to test for compound auto fluorescence at 590 nm (red) in HEK293 cell free culture (AID 720683)
Procedure, shortened: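 Red-channel autofluorescence of compounds in culture medium (DMEM, 10% FBS), no cells, measured at 540/590 nm. Rose Bengal sodium is the reference fluorophore for equivalence.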

[10] = qHTS assay to test for compound auto fluorescence at 590 nm (red) in HepG2 cell free culture (AID 720684)
Procedure, shortened: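 Cell-free; medium MEM + 10% FBS; compound or DMSO added by pintool; read Ex 540/Em 590 nm; Rose Bengal sodium as red reference fluorophore.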

[11] = qHTS assay to test for compound auto fluorescence at 460 nm (blue) in HepG2 cell free culture (AID 720685)
Procedure, shortened: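 Cell-free plates of MEM plus 10% FBS received 23 nL compound or DMSO vehicle; blue-channel (405/460 nm) intensity scored against triamterene as reference fluorophore.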

[12] = qHTS assay to test for compound auto fluorescence at 535 nm (green) in HepG2 cell free culture (AID 720686)
[13] = target: Glucocorticoid receptor (Homo sapiens) (UniProt P04150); test: qHTS assay to identify small molecule agonists of the glucocorticoid receptor (GR) signaling pathway (AID 720691; active means well fitted activation curve with a large enough effect in the signal ratio in the repeat runs, not every such curve was filed as active; the % refers to the signal ratio; further: potency means the concentration at half of the fitted maximal effect)
Procedure, shortened: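 Agonist-mode qHTS in HeLa cells stably expressing a glucocorticoid-response-element beta-lactamase reporter. Fluorescence intensity read with FRET substrate (2 h, room temperature) after 18 h compound treatment at 37 C.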

[14] = qHTS assay for small molecule disruptors of the mitochondrial membrane potential - cell viability (AID 720634; calls by dose curve; further: nearly all actives have a fitted effect of over 20% in size; further: potency means the concentration at half of the fitted maximal effect)
Procedure, shortened: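 Cytotoxicity was quantified from ATP content by CellTiter-Glo luminescence in the same wells as the MMP dye read-out. HepG2 (2,000 cells/well) were plated overnight and exposed to compounds for 1 hr at 37 C.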

[15] = qHTS assay to test for compound auto fluorescence at 590 nm (red) in HepG2 cells (AID 720674)
Procedure, shortened: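 Red autofluorescence (Ex/Em 540/590 nm, Rose Bengal sodium equivalents) was measured in HepG2 cells, 2,000 per well in MEM plus 10% FBS, plated overnight at 37 C. Readings were taken 1 hr after adding 23 nL compound or DMSO, at 37 C and 5% CO2.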

[16] = qHTS assay to test for compound auto fluorescence at 590 nm (red) in HEK293 cells (AID 720679)
Procedure, shortened: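 Intensity at 540nm excitation and 590nm emission is reported as Rose Bengal sodium-equivalent autofluorescence. Measurements followed overnight exposure (37C, 5% CO2) of HEK293 cells, 2,000 per well, to 23 nL compound.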

[17] = qHTS assay to test for compound auto fluorescence at 535 nm (green) in HEK293 cells (AID 720680)
[18] = qHTS assay to test for compound auto fluorescence at 460 nm (blue) in HepG2 cells (AID 720687)
Procedure, shortened: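 Blue-channel autofluorescence (Ex/Em 405/460 nm, triamterene-equivalent) was measured after 1 hr compound exposure at 37 C, 5% CO2. Cells were HepG2, plated overnight at 37 C in MEM plus 10% FBS.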

[19] = target: Glucocorticoid receptor (Homo sapiens) (UniProt P04150); test: qHTS assay to identify small molecule antagonists of the glucocorticoid receptor (GR) signaling pathway (AID 720692; active means well fitted inhibition curve with a large enough effect in the signal ratio in the repeat runs, not every such curve was filed as active; the % refers to the signal ratio; further: potency means the concentration at half of the fitted maximal effect)
Procedure, shortened: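 Inhibition of dexamethasone-driven (5 nM final) beta-lactamase expression was measured in GRE-reporter HeLa cells over 18 h at 37C. Fluorescence was read after 2 h with the B/G FRET substrate at room temperature.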

[20] = qHTS assay for small molecule agonists of the p53 signaling pathway (AID 651631; calls by dose curve; further: nearly all actives have a fitted effect of over 15% in size)
Procedure, shortened: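 Fluorescence intensity from cleaved LiveBLAzer B/G substrate (2 h, room temperature) served as the signal. Beforehand, HCT-116 reporter cells bearing p53 response elements were treated 16 h at 37 °C with DMSO-dissolved compounds.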

Chain of Glucocorticoid receptor (Homo sapiens) (P04150 whole entry, looked up): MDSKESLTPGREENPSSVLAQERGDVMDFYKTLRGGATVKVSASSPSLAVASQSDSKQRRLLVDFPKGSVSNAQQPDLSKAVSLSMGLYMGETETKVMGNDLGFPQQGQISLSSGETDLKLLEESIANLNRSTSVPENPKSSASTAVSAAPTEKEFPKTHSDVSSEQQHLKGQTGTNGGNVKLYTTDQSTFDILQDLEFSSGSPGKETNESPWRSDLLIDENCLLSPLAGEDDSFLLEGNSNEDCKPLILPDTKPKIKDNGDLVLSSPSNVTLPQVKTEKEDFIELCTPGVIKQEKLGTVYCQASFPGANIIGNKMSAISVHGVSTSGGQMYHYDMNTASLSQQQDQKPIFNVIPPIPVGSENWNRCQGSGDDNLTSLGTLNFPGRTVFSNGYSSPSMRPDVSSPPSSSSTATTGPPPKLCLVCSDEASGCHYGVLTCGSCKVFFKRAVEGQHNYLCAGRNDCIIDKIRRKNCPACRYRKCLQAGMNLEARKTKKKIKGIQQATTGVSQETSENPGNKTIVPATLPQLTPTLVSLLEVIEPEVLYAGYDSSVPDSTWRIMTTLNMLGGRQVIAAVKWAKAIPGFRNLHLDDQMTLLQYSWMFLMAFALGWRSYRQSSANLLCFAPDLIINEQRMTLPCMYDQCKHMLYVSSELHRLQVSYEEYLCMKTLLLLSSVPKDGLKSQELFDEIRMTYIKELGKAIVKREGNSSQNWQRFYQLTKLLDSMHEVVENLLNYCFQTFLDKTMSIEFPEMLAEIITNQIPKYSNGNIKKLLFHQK

Row | SMILES | Potency [1] | Potency [2] | Potency [3] | Potency [4] | outcome [5] | outcome [6] | outcome [7] | outcome [8] | outcome [9] | outcome [10] | outcome [11] | outcome [12] | Potency [13] | Potency [14] | outcome [15] | outcome [16] | outcome [17] | outcome [18] | Potency [19] | Potency [20]
1 | Cc1ccc2c(c1N)C(=O)c1ccccc1C2=O | 13.5 µM (active) and 9.69 µM (active) | inactive | 12.2 µM (active) | 480 nM (active) and 386 nM (active) | inactive | inactive | inactive | inactive | inactive | inactive | inactive | inactive | inactive |  |  |  |  |  |  | 
2 | Cc1c(COC(=O)[C@@H]2[C@H](/C=C(\Cl)C(F)(F)F)C2(C)C)cccc1-c1ccccc1 | inactive |  | inactive | 26.7 µM (active) and 34.3 µM (active) | inactive | inactive | inactive | inactive | inactive | inactive | inactive | inactive |  | inactive | inactive | inactive |  |  |  | 
3 | Brc1ccc(Oc2cc(Br)c(Br)cc2Br)c(Br)c1 | inactive | inactive | inactive | 4.86 µM (active) and 8.7 µM (active) | inactive | inactive | inactive | inactive | inactive | inactive | inactive | inactive |  | inactive |  | inactive | inactive |  |  | 
4 | CCCCCCCCC(=O)NCc1ccc(O)c(OC)c1 | inactive | inactive | inactive |  | inactive | inactive | inactive | inactive | inactive | inactive | inactive | inactive | 30.1 µM (active) | inactive | inactive | inactive | inactive | inactive |  | 
5 | Nc1c(Cl)cc([N+](=O)[O-])cc1Cl | inactive | inactive | inactive | 24.5 µM (active) and 4.33 µM (active) | inactive | inactive | inactive | inactive | inactive | inactive | inactive | inactive | inactive | 24.3 µM (active) |  | inactive |  | inactive | inactive | 
6 | Nc1ccc(-c2ccc(N)c(N)c2)cc1N | inactive | 48.6 µM (active) | inactive | 216 nM (active) and 7.7 µM (active) | inactive |  | inactive | inactive | inactive | inactive | inactive | inactive |  | inactive | inactive | inactive | inactive | inactive |  | 
7 | C=CCc1ccc(OC)cc1 |  | inactive | inactive |  | inactive | inactive | inactive | inactive | inactive | inactive | inactive | inactive |  | inactive |  | inactive |  |  |  | 
8 | S=C1NCCN1 |  | inactive | inactive |  | inactive |  | inactive | inactive | inactive | inactive | inactive | inactive |  |  | inactive | inactive | inactive |  |  | inactive
9 | Cc1cc(C)cc(C)c1 | inactive |  | inactive | inactive | inactive |  | inactive | inactive | inactive | inactive | inactive | inactive |  | inactive | inactive | inactive |  |  |  | 
10 | COP(=S)(OC)Oc1ccc([N+](=O)[O-])cc1 |  | inactive |  | 34.4 µM (active) | inactive | inactive | inactive | inactive | inactive | inactive | inactive | inactive |  | inactive and 54.5 µM (active) | inactive | inactive | inactive |  |  | inactive
11 | CCCCC(CC)COC(=O)Cl (configuration not stated) | inactive | inactive | inactive |  | inactive | inactive | inactive | inactive | inactive | inactive | inactive | inactive | inactive |  |  |  |  |  | inactive | 
12 | C=CCc1ccc2c(c1)OCO2 |  | inactive | inactive |  | inactive | inactive | inactive | inactive | inactive | inactive | inactive | inactive |  | inactive |  |  | inactive |  |  | inactive
13 | CC(C)=CC1C(C(=O)OCc2coc(Cc3ccccc3)c2)C1(C)C (configuration not stated) | inactive | inactive | inactive | 48.6 µM (active) and 61.1 µM (active) | inactive | inactive | inactive | inactive | inactive | inactive | inactive | inactive | inactive |  |  | inactive | inactive | inactive | 21.8 µM (active) | 
14 | CCCCCc1cc(O)cc(O)c1 | inactive | inactive |  | 9.73 µM (active) and 7.7 µM (active) | inactive | inactive | inactive | inactive | inactive | inactive | inactive | inactive |  | 61.1 µM (active) | inactive | inactive |  |  |  | 

Source: PubChem BioAssay (Tox21)
